Results: PubChem BioAssay (NCI)
About 79,000 compounds went through this panel and 15% of them were active in at least one assay; those are over-represented in the sample as a whole. No stated cut-off is given here; in the data, active means growth inhibition above about 70%; inactive means the rest.

Tests used:
[1] = NCI Yeast Anticancer Drug Screen. Data for the rad50 strain (AID 155);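 further: 0% = growth of vehicle-only cultures of the same strain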; conditions: S. cerevisiae rad50 strain growth inhibition; at 50.0 µM; stronger effect = higher value
In short: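 A DNA repair-deficient yeast mutant serves as the test organism; compound-induced growth inhibition is calculated against vehicle-treated cells.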

[2] = NCI Yeast Anticancer Drug Screen. Data for the mec2-1 strain (AID 157); conditions: S. cerevisiae mec2-1 strain, at 50.0 µM, stronger effect = higher value
In short: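 Mutant yeast (mec2-1) grown with compound; growth inhibition relative to vehicle control reported.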

[3] = NCI Yeast Anticancer Drug Screen. Data for the sgs1 mgt1 strain (AID 161);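 further: 0% = growth of cultures given vehicle only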; conditions: S. cerevisiae sgs1 mgt1 strain, at 50.0 µM, stronger effect = higher value
In short: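 Compounds are added to genetically altered yeast, and growth is compared with cultures given vehicle alone to give percent inhibition.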

[4] = NCI Yeast Anticancer Drug Screen. Data for the cln2 rad14 strain (AID 165);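 further: 0% = growth equal to vehicle treated cultures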; conditions: S. cerevisiae cln2 rad14 strain, at 50.0 µM, stronger effect = higher value
In short: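 Readout is yeast growth inhibition versus vehicle-treated controls, using a strain with cln2 and rad14 alterations exposed to compound.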

[5] = NCI Yeast Anticancer Drug Screen. Data for the bub3 strain (AID 167); conditions: S. cerevisiae bub3 mutant strain, at 50.0 µM, stronger effect = higher value
In short: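 Inhibition values come from growth of compound-treated mutant yeast normalised to vehicle-treated controls.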

[6] = NCI Yeast Anticancer Drug Screen. Data for the mlh1 rad18 strain (AID 175); conditions: S. cerevisiae mlh1 rad18 strain growth inhibition; at 50.0 µM; stronger effect = higher value
In short: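 Genetically defined yeast (DNA repair-deficient) exposed to compounds; growth inhibition determined relative to vehicle.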

Measured: growth inhibition

Nc1nc([O-])c([I+]c2ccccc2)c(=O)[nH]1
inactive: [1] -17.5% | [2] -11.8% | [3] 3.7% | [4] -8.5% | [5] 0.15% | [6] -6.45%

O=C(Nc1cc(NC(=O)n2nnc3ccccc32)c(Br)cc1Br)n1nnc2ccccc21
inactive: [1] 51.4% | [2] 25% | [3] 27.2% | [4] 24.2% | [5] 2.15% | [6] 27.8%

Cc1oc2cc(O)ccc2c(=O)c1-c1ccccc1Br
inactive: [1] 9.85% | [2] 24.9% | [3] 17.4% | [4] -24.6% | [5] 15.9% | [6] 27.4%

CCCOC(=O)O[C@H]1CC[C@@]2(C)C(=CC[C@H]3[C@@H]4CC[C@H]([C@H](C)CCCC(C)C)[C@@]4(C)CC[C@@H]32)C1
inactive: [1] -34.6% | [2] -31% | [3] -27.7% | [4] 3.9% | [5] -28.8% | [6] -34.4%

O=C1c2cc3c(cc2CC12Cc1ccc4c(c1C2=O)CCCC4)CCCC3 (stereo not given)
inactive: [1] -3.15% | [2] -4.15% | [3] -10.4% | [4] 3.6% | [5] 7.35% | [6] 9.8%

CC1(C)CCCOc2cccc(c2)OCCCC(C)(C)C1=O
inactive: [1] 14.5% | [2] -1.7% | [3] -9.05% | [4] 27.1% | [5] 28.8% | [6] 25.9%

Cn1ncc2c(NCCc3ccccc3)nc(Cl)nc21
inactive: [1] 19.8% | [2] -18.3% | [3] 5.15% | [4] 11.2% | [5] 8.1% | [6] 30.2%

CCCCCCCCc1ccccc1
inactive: [1] 34.6% | [2] 30.9% | [3] 35.6% | [4] 13.5% | [5] 9.75% | [6] 21.8%

CC(C)(C)c1ccc(OCCOCCOc2ccc(C(C)(C)C)cc2S(N)(=O)=O)c(S(N)(=O)=O)c1
inactive: [1] 0.35% | [2] -23.3% | [3] -19.8% | [4] 9.7% | [5] -3.5% | [6] -6.35%

O=C(O)c1ccc(Nc2nc3ccccc3nc2-c2cccs2)cc1
inactive: [1] 2.9% | [2] 18.6% | [3] 5.95% | [4] 20.7% | [5] 12.2% | [6] -9.7%

O=C(O)CCC(C(=O)O)N(Cc1ccccc1)Cc1ccccc1 (stereo not given)
inactive: [1] 11.4% | [2] -0.4% | [3] -1.45% | [4] 1% | [5] 7.75% | [6] 5.9%

CC(=O)Nc1nc2c(s1)CCc1ccccc1-2
inactive: [1] 49.4% | [2] 13.8% | [3] 12.8% | [4] 5.6% | [5] 10.1% | [6] 15.2%

COC1CCC(/C(C#N)=C/C2CCC(NC(C)=O)CC2)CC1 (stereo not given)
inactive: [1] 3.95% | [2] 0.65% | [3] 25.9% | [4] 1% | [5] 22.1% | [6] 5.2%

COc1cc2c(cc1OC)NC(C)=CC(C)=N2
inactive: [1] -14.3% | [2] 5.1% | [3] 0.3% | [4] 25.2% | [5] 25.7% | [6] 15.9%

COc1ccc(C(=O)C(c2ccccc2)c2ccccc2)cc1
inactive: [1] 6.65% | [2] 1.95% | [3] -13.2% | [4] 4.35% | [5] 9.25% | [6] 6%

NC(N)=NC(=O)c1ccc(N)cc1
inactive: [1] -13.6% | [2] -2.25% | [3] -0.1% | [4] -7.35% | [5] -3.4% | [6] 23.5%

CCN(CC)C(=O)C1CCN(Cc2ccc3c(c2)CCC3)CC1
inactive: [1] -4.1% | [2] 42.5% | [3] -1.2% | [4] -16.6% | [5] 2.9% | [6] 3.95%

O=C1NC(=O)C(CCBr)N1 (stereo not given)
inactive: [1] -21.1% | [2] -6.85% | [3] -10.3% | [4] -3.8% | [5] -13.8% | [6] 5.7%

C/C(CC(=O)Nc1cc(Cl)c(Cl)cc1Cl)=N\NC(N)=O
inactive: [1] 28.8% | [2] 11.7% | [3] 1.55% | [4] 24.4% | [5] 30.3% | [6] 19.4%

CC1(C)OC(=O)c2ccccc21
inactive: [1] 30.1% | [2] 3% | [3] -5.05% | [4] -14.8% | [5] 1.35% | [6] 2.2%
